Consider 27 compounds from PubChem BioAssay (NCI).

Each structure is given as a SMILES string. The panel holds about 83,000 compounds, 20% with a hit somewhere; the sample as a whole holds those more often.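 Interpretation: 100, growth as untreated; towards 0, rising growth inhibition; 0, no net growth; 0 to -100, cell death. Compounds scoring below 10 were considered active.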 Unmarked numbers belong to inactive results. Activity calls are given as the source filed them.

The test has as its system HL-60(TB) leukemia. Description: NCI-60 one-dose screen, 48 h (100 = growth as untreated, 0 = no growth, -100 = all killed). Particulars: 10 µM unless noted.
For the compound `CCOC(=O)Oc1c(OC)cc(C(=O)c2ccc(OC)c(OC(=O)CCl)c2OC)cc1OC`, the growth is -30.9% (active).

Regarding `COc1cc(OC)cc(-c2ccc(-c3ccc(C(=N)N)s3)s2)c1`, the growth was -71.9% (active).

For `CCCCCCCCCCCCNc1ncnc2[nH]ncc12`, the growth is 74.4%.

With `CCCCc1nc(Cl)c(C2CC(c3ccc(S(N)(=O)=O)cc3)=NN2c2cc(Cl)cc(Cl)c2)[nH]1` (configuration not stated), the growth is 9.72% (active).

Regarding `COc1ccc(N)c(N)c1`, the growth is 84.9%.

For the compound `CN1CCN(Cc2ccc(NC(=O)c3[nH]ncc3Nc3cc(OC4CCCC4)ncn3)cc2)CC1`, the growth is -12.7% (active).

In the case of `CC(C)=CCC[C@](C)(O)[C@H]1CC[C@]2(C)[C@@H]1CC[C@@H]1[C@@]3(C)C/C(=C/c4cccc([N+](=O)[O-])c4)C(=O)C(C)(C)[C@@H]3CC[C@]12C`, the growth was 68.4%.

Turning to `CN(C)C(=O)c1cc2cnc(Nc3ccc(-c4csc5c(=O)cc(N6CCNCC6)oc45)cc3)nc2n1C1CCCC1`, the growth was -21% (active).

Turning to `COc1ccc(/C=N/c2cc(C(C)(C)C)nn2-c2ccccc2)cc1`, the growth is 88.3%.

As to `Cc1ccc(S(=O)(=O)OC[C@@]2(C)CC[C@]3(C)CC[C@]4(C)C(=CC[C@@H]5[C@@]6(C)CCCNC(C)(C)[C@@H]6CC[C@]54C)[C@@H]3C2)cc1`, the growth is -63% (active).

Take `CCCCOC(=O)c1ccc(NC(=O)CCl)cc1`: the growth was 25.3%.

Take `Nc1ncccc1O`: the growth was 51.6%.

`COc1cc(C)ccc1C(=O)c1ccc(C)cc1OC`: the growth is 8.59% (active).

As for `O=C(Nc1ccc(Cl)cc1)Nc1nc2ccc(OC(F)(F)F)cc2o1`, the growth was 83.3%.

Turning to `COc1cc(OC)cc(-c2n/c(=C\c3c(O)[nH]c4ccc(Cl)cc34)cc3c2=Nc2ccccc2-3)c1`, the growth was 90.2%.

For `Cc1cc(Nc2cc(N3CCN(C)CC3)nc(Sc3ccc(NC(=O)C4CC4)cc3)n2)n[nH]1`, the growth is 11.2%.

In the case of `O=c1oc2ccc3ccccc3c2cc1-c1ccnc2[nH]c(=S)[nH]c(=O)c12`, the growth was 87.3%.

Regarding `C=C(C)[C@@H]1CC[C@]2(CO)CC[C@]3(C)[C@H](CC[C@@H]4[C@@]5(C)CC[C@H](O)C(C)(C)[C@@H]5CC[C@]43C)[C@@H]12`, the growth is 66.4%.

Regarding `COc1cc2c(cc1O)CCc1cc(O)cc(OC)c1-2`, the growth is 76.4%.

`CCNC(=O)Oc1ccc(/C(=C(\C)c2ccccc2)c2ccc(OCCN(CC)CC)cc2)cc1`: the growth is 52.5%.

As for `O=C(CCl)N1c2ccccc2Oc2ccc3ccccc3c21`, the growth is -0.539% (active).

Turning to `CSc1nc(CC(C)C)c(C#N)c(=O)n1C`, the growth was 78.7%.

Turning to `CCOc1ccncc1[N+](=O)[O-]`, the growth was 103%.

`COc1ccc(Oc2nc(Nc3ccc(N4CCCCC4)nc3)ncc2NC(=O)c2cc(OC)cc(OC)c2)cc1`: the growth is 0.492% (active).

For `CC(C)c1ccc(Cn2ccc3c4c(N)nc(NC5CC5)nc4ccc32)cc1`, the growth was -68.8% (active).

With `N#CN1CC[C@H](C(=O)Nc2ncc(-c3ccccc3)s2)C1`, the growth was -23.2% (active).

Turning to `N#Cc1c(NC(=O)c2ccccc2)sc2c1CCC(=O)C2`, the growth is -2.62% (active).
